Whole data set: some 33,000 sequences, median “e-score” near -0.053, cut for the highest 2% near 0.38. The entries come from a sample that favours the highest values as a whole.

This assay has as its target T1, SIX1 homeodomain (reference allele) (human, UniProt Q15475 108-198).
T1 sequence: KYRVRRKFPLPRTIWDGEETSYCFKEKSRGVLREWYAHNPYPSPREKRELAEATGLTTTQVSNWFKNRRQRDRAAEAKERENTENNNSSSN
Nature of the assay: universal protein binding microarray; Universal all-10-mer PBM (8x60K, AMADID 030236), 300 nM GST-tagged protein, Alexa Fluor 488 anti-GST; buffer, salt, pH and temperature not stated (as in Berger); high values mean tight binding. The note with it: protein: ivt; tags: N-terminal GST; dsDNA, one strand shown. The essentials: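 GST-tagged homeodomains were made by in vitro transcription/translation and quantified by anti-GST western blot against a recombinant GST standard curve. They were applied in duplicate at 300 nM final concentration to universal 'all 10-mer' protein binding microarrays (8×60K format). Binding was quantified as 8-mer E-scores with the Universal PBM Analysis Suite.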
In the case of CTATACGA, the binding signal worked out at 0.1804 ± 0.000898 E-score.
The same measure for CCAGGAGA: 0.158 ± 0.0169 E-score; for ATCATCAA: 0.199 ± 0.0117 E-score; for AGATATGG: 0.335 ± 0.0142 E-score.
Turning to CATAATCC, the binding signal is 0.3 ± 0.0272 E-score.
On to GCGGATCA, for which the binding signal stood at 0.448 ± 0.00571 E-score.
Regarding GACACCGC, the binding signal came to 0.398 ± 0.0204 E-score.
Turning to ATCCCCAC, the binding signal turned out to be 0.347 ± 0.0302 E-score.
AGAGTGAT: the binding signal was found to be 0.268 ± 0.0506 E-score.
For AGTCGATA the value was 0.257 ± 0.0323 E-score; for AATCCGCG, 0.1997 ± 0.000431 E-score; for AATACCAA, 0.278 ± 0.0235 E-score.
The same measure for ATCTACTG: 0.22 ± 0.0235 E-score; for AATACTAC: 0.181 ± 0.00602 E-score; for ATCATTGA: 0.2801 ± 0.000297 E-score.
For CCGCTATA the value was 0.176 ± 0.0395 E-score; for AATACTCT, 0.257 ± 0.089 E-score.
As to CGGATGAG, the binding signal was found to be 0.183 ± 0.049 E-score.
Take CAATGACA: the binding signal was determined as 0.198 ± 0.0712 E-score.
Take ATCAAAAA: the binding signal was determined as 0.153 ± 0.0897 E-score.
ATCATGAT: the binding signal was found to be 0.3975 ± 0.000976 E-score.
With CGTTATAC, the binding signal was found to be 0.204 ± 0.0355 E-score.
AGATAGGG: the binding signal was 0.263 ± 0.0607 E-score.
For AGAGATAG the value was 0.153 ± 0.0279 E-score; for ATCTCAAG, 0.215 ± 0.0235 E-score.
ATACAAGA: the binding signal came to 0.239 ± 0.0188 E-score.
The same measure for AGGTGTAA: 0.165 ± 0.116 E-score; for ACGATACA: 0.3689 ± 0.00151 E-score; for CATCTAAG: 0.178 ± 0.0937 E-score.
Take AGTGATAG: the binding signal worked out at 0.32 ± 0.0815 E-score.
For the sequence TATATCCA, the binding signal is 0.335 ± 0.0312 E-score.
In the case of GTGTCGGA, the binding signal was 0.322 ± 0.041 E-score.
With CGAGGGTA, the binding signal worked out at 0.159 ± 0.0143 E-score.
As for ATACGGCC, the binding signal worked out at 0.344 ± 0.0108 E-score.
Take CGCATATA: the binding signal was 0.158 ± 0.0261 E-score.
Regarding TATCCTAA, the binding signal is 0.238 ± 0.0642 E-score.
With CTGTATCA, the binding signal turned out to be 0.418 ± 0.0231 E-score.
Regarding CCCGCGGA, the binding signal was 0.205 ± 0.00383 E-score.
As to GATGATCC, the binding signal was found to be 0.45356 ± 0.000438 E-score.
In the case of CATCTATC, the binding signal amounted to 0.211 ± 0.0124 E-score.
GGGCTATA: the binding signal turned out to be 0.2005 ± 0.00146 E-score.
For CTTAACAC the value was 0.151 ± 0.0479 E-score; for CGATCTTC, 0.288 ± 0.0189 E-score.
For ATGTATCA the value was 0.448 ± 0.011 E-score; for ACCAGTAT, 0.24 ± 0.0167 E-score.
On to GATATGCA, for which the binding signal came to 0.4032 ± 0.00302 E-score.
For the sequence ATACCAGC, the binding signal is 0.3035 ± 0.00134 E-score.
The same measure for ATCACATG: 0.269 ± 0.0277 E-score.
As to CAGATACG, the binding signal was found to be 0.334 ± 0.0281 E-score.
For the sequence AAAATATC, the binding signal came out at 0.154 ± 0.121 E-score.
For ACTGATCG the value was 0.156 ± 0.0405 E-score; for GCATCATA, 0.183 ± 0.0507 E-score; for AGATACTC, 0.402 ± 0.0473 E-score.
With GCATCGGA, the binding signal stood at 0.161 ± 0.101 E-score.
Regarding ATACTTGG, the binding signal worked out at 0.199 ± 0.00946 E-score.
As to CTATACTA, the binding signal turned out to be 0.168 ± 0.0897 E-score.
As for AGATCAAT, the binding signal came to 0.3827 ± 0.00302 E-score.
As to CTATCAAG, the binding signal was determined as 0.155 ± 0.0723 E-score.
For ATCCATTC the value was 0.287 ± 0.0196 E-score.
Turning to CGAGTATA, the binding signal was 0.29 ± 0.0819 E-score.
With TATCTCGA, the binding signal was determined as 0.248 ± 0.0332 E-score.
For CTTTGATA the value was 0.331 ± 0.0715 E-score; for ATTATCCA, 0.176 ± 0.0268 E-score; for TATATGGA, 0.207 ± 0.0193 E-score.
As to CGATACTC, the binding signal came to 0.45435 ± 0.000368 E-score.
On to ACACGACT, for which the binding signal came to 0.162 ± 0.0387 E-score.
Turning to ATCCCGGC, the binding signal amounted to 0.173 ± 0.0398 E-score.
For the sequence ACCGCTAT, the binding signal is 0.216 ± 0.0322 E-score.
For the sequence GGGATACA, the binding signal was 0.383 ± 0.0303 E-score.
Regarding CACTATCC, the binding signal came out at 0.295 ± 0.013 E-score.
For GGTGTCAC, the binding signal was 0.476 ± 0.0116 E-score.
The same measure for GGATAGCA: 0.241 ± 0.00553 E-score; for GGAGATCA: 0.386 ± 0.0139 E-score; for TATCAACA: 0.399 ± 0.0298 E-score.
ATATCACC: the binding signal was determined as 0.463 ± 0.0204 E-score.
Consider CAGATACA, for which the binding signal came to 0.355 ± 0.0318 E-score.
AGTATAGA: the binding signal stood at 0.195 ± 0.0499 E-score.
On to GACGTCTC, for which the binding signal was 0.163 ± 0.0364 E-score.
For the sequence CCTGATAG, the binding signal amounted to 0.266 ± 0.022 E-score.
Regarding ATCGTTTG, the binding signal came to 0.196 ± 0.0542 E-score.
In the case of ATCATATA, the binding signal turned out to be 0.271 ± 0.0327 E-score.
As to GATACACC, the binding signal worked out at 0.469 ± 0.00523 E-score.
In the case of TATACGGA, the binding signal was 0.28 ± 0.0266 E-score.
For ACACCGCA the value was 0.351 ± 0.043 E-score.
On to GATCGGCC, for which the binding signal worked out at 0.255 ± 0.03 E-score.
AATCTGAT: the binding signal was 0.289 ± 0.0333 E-score.
For CGATGAGA the value was 0.191 ± 0.0564 E-score; for AATGATCT, 0.369 ± 0.0567 E-score; for CCTACTCA, 0.161 ± 0.0165 E-score.
TACGTGGA: the binding signal was determined as 0.195 ± 0.113 E-score.
With ATATCCTA, the binding signal worked out at 0.415 ± 0.027 E-score.
Regarding AATATCTG, the binding signal was determined as 0.188 ± 0.0693 E-score.
For ATATCGCG, the binding signal worked out at 0.422 ± 0.0273 E-score.
For CCTTGATA, the binding signal worked out at 0.317 ± 0.0459 E-score.
With TCACCTGA, the binding signal was found to be 0.165 ± 0.00229 E-score.
With ATATCAGC, the binding signal came out at 0.404 ± 0.0329 E-score.
Consider GATATGGA, for which the binding signal was 0.423 ± 0.00533 E-score.
In the case of GTGGATCA, the binding signal came out at 0.4 ± 0.0347 E-score.
For CCTATCAA the value was 0.288 ± 0.0228 E-score; for ATACGTAG, 0.276 ± 0.0521 E-score.
For GTACACCA, the binding signal was 0.233 ± 0.039 E-score.
Take AATCGGGG: the binding signal is 0.181 ± 0.117 E-score.
For CAATACCA the value was 0.375 ± 0.0246 E-score; for GTATCTAA, 0.374 ± 0.0214 E-score.
As for ACACCCCT, the binding signal is 0.327 ± 0.0413 E-score.
In the case of AACGGGTA, the binding signal amounted to 0.159 ± 0.0738 E-score.
Regarding ATCATCAC, the binding signal is 0.228 ± 0.00571 E-score.
On to AAAGTATC, for which the binding signal was determined as 0.413 ± 0.0634 E-score.
Regarding ATAGCCGG, the binding signal came out at 0.22519 ± 0.00017 E-score.
For CGACTATC the value was 0.246 ± 0.0396 E-score; for GATCATAA, 0.306 ± 0.00493 E-score.
For CGATCGGA the value was 0.24 ± 0.0149 E-score.
As for CGGGGGTA, the binding signal worked out at 0.301 ± 0.0117 E-score.
Regarding GAGATCCA, the binding signal was 0.332 ± 0.0213 E-score.

These data come from publication PMC10668032, “Altered binding affinity of SIX1-Q177R correlates with enhanced WNT5A and WNT pathway effector expression in Wilms tumor”.
